According to PubChem BioAssay AID720542 (National Center for Advancing Translational Sciences (NCATS), 2013):
The campaign covered roughly 360,000 compounds. About 740 (0.21%) were called active. Inconclusive results (about 2%) are left out. What follows is part of a selection rich in actives, with near analogues and random picks from the rest. Values without a mark were called inactive. Calls come from the whole dose curve; as a rule, active = well fitted inhibition curve with a large enough effect; inconclusive = small, poorly fitted or top-dose-only effect; inactive = no such curve, though single readings can be large or run the other way.

system: Plasmodium falciparum AMA1 (3D7) - RON2 peptide interaction; assay: qHTS for Inhibitors of AMA1-RON; Towards Development of Antimalarial Drug Lead: Primary Screen; details: AlphaScreen AMA1-biotinylated RON2 peptide binding; series mostly up to 58.2 µM; activity change, negative = inhibition: at the top concentration; note: nearly all actives have a fitted effect of over 45% in size;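 for activity change, negative = inhibition: 0% = vehicle wells and -100% = peptide control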
Text: Plasmodium, the causative agent of malaria, is one of the world's deadliest parasitic diseases. Currently there is no vaccine available and there is widespread resistance to common anti-malarial drugs. This warrants novel, alternative approaches for developing improved therapy. During infection, one such essential interaction is between two parasite proteins, the apical membrane antigen1 (AMA1) that is translocated onto the merozoite surface and the rhoptry neck protein 2 (RON2), which is transferred to the red blood cells (RBC) membrane during invasion (Besteiro et.al., 2009). Recently, the Miller lab has shown that the interaction between AMA1 and RON2 is essential for junction formation of the parasite with the host cell (Srinivasan et.al., 2011). The binding of the RON2 peptide to the hydrophobic pocket in AMA triggers the formation of the moving junction which provides a firm anchor for the parasite to pull itself into the RBC using its actin-myosin motor; an irreversible step that commits the parasite for invasion. Only one AMA1 and RON2 genes exists in Plasmodium and there are no alternate pathways. Moreover, the region corresponding to RON2 peptide is conserved in all P. falciparum isolates for which sequences are available. The key residues in the AMA1 hydrophobic pocket that binds RON2 are also conserved and indicate a functional constraint governing this essential step in invasion since a short RON2 peptide (RON2L) corresponding to the binding region on AMA1 is sufficient to compete with the native RON2 protein and inhibits invasion (Tonkin et.al, 2011). Therefore, developing small molecule inhibitors of this interaction offers a promising target opening a new arena for anti-malarial therapeutics drug design.
In collaboration with the Miller lab, a quantitative High Throughput Screen using the AlphScreen technology was developed using a recombinant his-tagged AMA1 and a biotinylated RON2 peptide. This fluorescent screen was assayed against the NIH Molecular Libraries Small Molecule Repository (MLSMR). Inhibition of this protein-protein interaction is the desired outcome of this assay. However, due the limitations of this AlphaScreen assay, a large number of artifacts were observed. An AlphaScreen counterscreen was run to identify the true inhibitors, triage compound activity, and weed out false positives.
NIH Chemical Genomics Center [NCGC]
NIH Molecular Libraries Probe Centers Network [MLPCN]
Assay Submitter (PI): Louis Miller, National Institute of Allergy and Infectious Disease (NIAID)
Two microliters of his-tagged AMA1 3D7 allele protein (final concentration 25 nM) was dispensed into a 1,536-well assay plate. Small molecules and positive control peptides were pin-transferred (23 nL or 46 nL) via Kalypsys pin-tool equipped with a 1,536-pin array, resulting in final compound and peptide concentration ranges of 91.5 nM - 57.2 µM, and 15.6 nM - 2.00 µM, respectively. Unlabeled RON2 peptide or R1 peptide ([…]) that specifically binds the 3D7 AMA1 was used as a positive control that inhibited the binding of RON2L to AMA1. After 15 minutes incubation, 1 uL of biotinylated RON2 peptide (final concentration 25 nM) or buffer were dispensed and the assay plate was incubated for an additional 30 minutes at room temperature and protected from light. This was followed by an addition of 1 uL mixture of donor and acceptor beads (10 ug/mL final concentrations for each). The plates were incubated for 30 min at room temperature and read using the EnVision(R) plate reader (PerkinElmer). Maximum inhibition response was normalized to the positive control signal while no inhibition response was normalized to the DMSO treated wells.
Potency is the fitted concentration of half-maximal effect.

Structure (SMILES)	activity change, negative = inhibition	Potency
Cn1ccc(=Nc2ccc(NC(=O)c3ccc(N=c4ccn(C)c5ccc([N+](=O)[O-])cc45)cc3)cc2)cc1	-10.7%	–
CC1=C(C(=O)OC(C)(C)C)C(c2ccc(Br)cc2)NC(=O)N1CCCC(=O)O (stereo not given)	-7.79%	–
O=S1(=O)CCN(Cc2ccccc2Cl)CC1	-14%	–
CCOc1ccc(OCC)c(NC(=O)C2CCN(S(=O)(=O)c3c(C)noc3C)CC2)c1	-11.4%	–
C=C1c2c(Cl)ccc(O)c2C(O)=C2C(=O)[C@]3(O)C(O)=C(C(N)=O)C(=O)[C@@H](N(C)C)[C@@H]3[C@@H](O)C12 (stereo not given in full)	–	1.41 µM (active)
COc1cccc(N(CC(=O)NC2CCCC2)C(=O)Cn2nnc(-c3ccc(C)cc3)n2)c1	-14.7%	–
CCOc1ccccc1-n1c(SCC(=O)NCc2ccco2)nnc1-c1ccncc1	-7.89%	–
CC1(C)C(c2ccccc2)=NC(c2cccnc2)=[N+]1[O-]	-0.104%	–
COCCNC(=O)Nc1ccc2nc(-c3ccco3)c(-c3ccco3)nc2c1	–	7.08 µM (active)
NC(=S)Nc1c(Cl)cccc1Cl	-3.62%	–
C/C=C/C=C/C(=O)OCC(=O)Nc1ccc(Cl)cc1	-15.1%	–
COc1nc(N(C)C)nc(N2CC(=O)N(CCNS(=O)(=O)c3ccc(C)cc3)C2=N)n1	4.54%	–
COc1ccc(C(CNC(=O)c2ccc(OCc3cscn3)cc2)N2CCCC2)cc1 (stereo not given)	-4.79%	–
CCOc1ccc(NC(=O)CN(C)C(=O)c2cccc(S(=O)(=O)N3CCCC3)c2)cc1OCC	5.03%	–
CN(C(=O)CN(CCO)CC(=O)N(C)C(C)(C)Cc1ccccc1)C(C)(C)Cc1ccccc1	14.9%	–
O=C(Nc1ccc(CSc2ccccc2)cc1)c1ccc(CN2CCOCC2)cc1	-4.5%	–
COCCOC(=O)C1=C(C)NC(=O)NC1c1cc2c(cc1Br)OCO2 (stereo not given)	-11.6%	–
O=C(COC(=O)CNS(=O)(=O)c1ccccc1)NC12CC3CC(CC(C3)C1)C2	-5.62%	–
CCN(CC)C(=O)CSc1nnc(-c2cnccn2)n1-c1ccc(C)cc1	-8.2%	–
CCCC1CC(C)(C(=O)Cn2[nH]c(=O)ccc2=O)OC1=O (stereo not given)	2.13%	–
CN(Cc1c(F)cccc1Cl)C(=O)COC(=O)Cn1cnc2ccccc2c1=O	10.2%	–
CCn1c(SCC(=O)Nc2cc(C)c(Cl)cc2OC)nnc1-c1ccco1	–	33.6 µM (active)
CC1=C(C(=O)Nc2ccc(Cl)cc2)C(c2ccco2)NC(=O)N1 (stereo not given)	5.1%	–
CC1(C)O[C@@H]2[C@H](O1)[C@@H](COS(=O)(=O)O)O[C@H]2n1ccc(=O)[nH]c1=O	0.295%	–
C[C@H](CO)N1C[C@H](C)[C@@H](CN(C)C(=O)NC2CCCCC2)Oc2ccc(NC(=O)c3ccncc3)cc2C1=O	-2.89%	–

Structure (SMILES)	activity change, negative = inhibition	Potency
CC(C)C(=O)NCC(c1cccs1)S(=O)(=O)c1ccc(F)cc1 (stereo not given)	20.5%	–
CCN(C(=O)COC(=O)c1sccc1C)c1c(N)n(Cc2ccccc2)c(=O)[nH]c1=O	3.44%	–
Cc1ccccc1NC(=O)COC(=O)c1cc(C)n(C2CC2)c1C	4.53% [at 11.6 µM]	–
COCCNC(=O)C1CCCN(Cc2ccccc2Cl)CC1 (stereo not given)	-2.5%	–
CC1(C(=O)NCc2ccco2)Cc2c(-c3ccc4c(c3)OCO4)ccnc2O1 (stereo not given)	-5.41%	–
CCCCN(C(=O)c1nn(C)c(=O)c2ccccc12)c1c(N)n(CCC)c(=O)[nH]c1=O	-1.58%	–
COc1cc(C(=O)OCC(=O)N(CC(C)C)C2CCS(=O)(=O)C2)ccc1OCC(C)C (stereo not given)	8.24%	–
O=C(NC1CCCC1)C(NS(=O)(=O)c1ccc(Br)s1)c1ccccc1 (stereo not given)	4.01%	–
CC(C)(C)c1ccc(NC(=O)COC(=O)CCc2nc3ccccc3c(=O)[nH]2)cc1	-19.8%	–
CC(C)C(O)C1CCN(Cc2nc(Cc3ccccc3Cl)no2)CC1 (stereo not given)	45.3%	–
CCC1SC2=NCCN2C1(O)c1ccc(Cl)cc1 (stereo not given)	-8.79%	–
COc1ccc(CNC(=O)COC(=O)C2=Cc3ccccc3OC2)cc1	51.9%	–
CCOC(=O)C1(Cc2ccccc2C(F)(F)F)CCN(C(=O)c2cc(C)n(C)n2)CC1	-2.34%	–
CCc1ccc(C2C(C#N)=C(N)N(N3CCOCC3)C3=C2C(=O)CC(C)(C)C3)s1 (stereo not given)	-9.12%	–
CC(=O)Nc1nc(C)c(Cc2ccccc2)c(=O)[nH]1	3.67%	–
CCn1c(SCC(=O)NC2=NCCS2)nnc1C(C)NC(=O)c1ccccc1F (stereo not given)	6.74%	–
O=C(Nc1cccnc1Oc1ncnc2cc(Cl)ccc12)c1ccc(F)cc1	-12.6%	–
Cc1cc(NC(=O)CSc2nnnn2-c2ccc(F)cc2)no1	12.3%	–
Cc1ccc(S(=O)(=O)/N=C(\CN2CCOCC2)N2CCOCC2)cc1	14.9%	–
COc1ccc(CNC(=O)C[C@H]2C[C@H](C(=O)N3CCOCC3)[C@@]3(C)c4[nH]c5cc(CCC(=O)N(C)C)ccc5c4CCN3C2=O)cc1OC	11.3%	–
CN(C)C(=O)CSc1n[nH]c(-c2ccco2)n1	-7.33%	–
CSc1nnc2c(n1)OC(c1cn(C)c3ccccc13)N(C(C)=O)c1ccccc1-2 (stereo not given)	5.41%	–
CC(C)NC(=O)NCCCCCCS(C)=O (stereo not given)	-0.738%	–
Cc1ccc([N+](=O)[O-])c(OCCCNCC(C)O)c1 (stereo not given)	2.5%	–
CC(C)(C)C1CCC(=O)N2CCC[C@]2(c2ccccc2)C1 (stereo not given in full)	1.71%	–
